# The list is not random: actives were taken first. Their share in the collection is about 4.1%.
# IDE cell activ: boosts human insulin-degrading enzyme activity in HEK cells; P14735; activation, % at 5.96 µM; AID 493087; 0.073% of 340,000 active; FAbeta-B cleavage, fluorescence polarization; 0% vehicle, 100% cell-free pure enzyme wells;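 active = activation above the mean of all tested compounds plus 3 SD, set per screening campaign, cut at about 17% in these data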
# PfM18AAP inh: PfM18AAP enzyme inhibition; 1.2% of 290,000 active; recombinant PfM18AAP, H-Glu-NHMec fluorogenic cleavage; inhibition, % at 7.35 µM;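 active = inhibition above the campaign mean inhibition over all tested compounds plus 3 SD, cut at about 28% in these data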;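 also: 0% = plate median of test compound wells and 100% = 2 mM ZnCl2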
# CaV13 FRET inh: Primary screen for inhibitors of IQ motif and Ca2+-dependent inactivation inhibitor domain binding in CACNA1D, Förster resonance energy transfer in living cells, … | 0.098% of 340,000 active | HEK cells, CFP/YFP FRET ICDI-IQ, plate reader, 10 min; percent FRET-ratio fall versus neutral wells | inhibition, % at 12.3 µM | AID 743397;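 active = mean replicate inhibition of at least 30% and at least 1% of replicates passing that level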;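 also: 0% = median of the neutral control wells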
# ALR H2O2 inh: inhibitors of human sulfhydryl oxidase ALR | 3.8% of 290,000 active | purified ALR, DTT oxidation, H2O2 HRP-luminol luminescence | inhibition, % (concentration not given with the values) | P55789;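 active = mean replicate inhibition above about 79%, with every replicate also reaching it, limit read from the data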
# IDE cell inh: inhibitors of human insulin-degrading enzyme in cells | P14735 | 0.41% of 320,000 active | AID 434962 | HEK cells, FAbetaB cleavage, fluorescence polarization | inhibition, % at 5.59 µM;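 active = percent inhibition above the average of all tested compounds plus 3 SD, set per screening campaign, cut at about 16% in these data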;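 also: IDE supplied by intact live HEK cells; FP after avidin binding of uncleaved biotin substrate so inhibition keeps polarization high; 0% = DMSO wells and 100% = 60 µM reference IDE inhibitor Ii1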
# PolyA inhibitor: yeast polyadenylation inhibition; S. cerevisiae SKY197-pL101 polyadenylation reporter, beta-gal luminescence; efflux-impaired pdr1/pdr3 knockout yeast; score 100 = 6 SD above DMSO; activity score, % at 12 µM; 0.02% of 300,000 active; AID 1875;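 active = lowest replicate activity score at least 50, where 100 means six control SD above control mean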;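 also: yeast exposed to compound for 9 h at 30 °C; higher score means more reporter readthrough which indicates perturbed polyadenylation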
# * = called active by the depositor; ? = inconclusive; nt = no result shown; + = active, no number.
SMILES,IDE cell activ,PfM18AAP inh,CaV13 FRET inh,ALR H2O2 inh,IDE cell inh,PolyA inhibitor
CC(C)c1ccc(/C=C/C(=O)NC(=S)NN2CCOCC2)cc1,-29,1,nt,80*,nt,nt
CN1N=C(C(=O)N2CCc3c([nH]c4ccccc34)C2c2c(F)cccc2Cl)CCC1=O (centres undefined),4,-1,-20,10,2,5
C=CCc1cc(/C=C/c2nc(O)c([N+](=O)[O-])c(=O)[nH]2)cc(OC)c1O,3,28,-13,82*,5,-3
COCCn1c(SCC(=O)c2ccccc2)nc2ccccc2c1=O,nt,1,-5,97*,1,-7
COc1ccc(S(=O)(=O)Nc2ccc(S(=O)(=O)N3CCCCC3)cc2)cc1,-1,2,-5,97*,10,-10
CCOc1cc(/C=N/NC(=O)CCn2nc(C)cc2C)ccc1O,2,17,-1,99*,-2,0
CC(Nc1nc2ccccc2n2cnnc12)c1ccccc1 (centres undefined),7,2,-5,-4,3,-11
Oc1ccc(Nc2nc(-c3ccc(O)cc3)cs2)cc1,-4,8,-4,100*,4,1
CC(C)CC(=O)N1CCN(c2ccc([N+](=O)[O-])c(NCc3ccccc3)c2)CC1,3,2,-5,0,-10,-11
O=C(Cc1ccccc1[N+](=O)[O-])NCc1ccccc1Cl,1,-1,-8,-6,-2,-2
COc1cc2[nH]c(=S)nc(NCc3cccnc3)c2cc1OC,3,30*,-5,-3,0,?
Cc1cc2c(=O)n(C)c(SCC(=O)Nc3cccc(O)c3)nc2s1,3,5,-4,99*,2,10
CCc1ccc(/C=C2/SC(N3CCOCC3)=NC2=O)cc1,-1,2,-17,nt,-1,1
CCN1CCCc2cc(CN(CCN3CCOCC3)C(=S)Nc3ccc(OC)c(Cl)c3)ccc21,4,5,-17,99*,0,-14
Cc1ccc(NC(=S)N2CCC(C(=O)c3ccc(F)cc3)CC2)cc1C,1,nt,-20,nt,nt,nt
COc1ccc(-c2nc3cccc(C)n3c2NCC2CCCO2)cc1O (centres undefined),0,10,-9,49,4,0
O=c1oc2ccc(NS(=O)(=O)c3cccc4cccnc34)cc2s1,-3,31*,-3,nt,6,-10
CCc1nc2c(OCCOC)cccn2c1N(C)C(=O)c1ccc(C)cc1,nt,nt,-9,nt,nt,nt
S=c1nc[nH]c2c1[nH]c1ccc(Cl)cc12,-29,0,-2,-5,0,-2
O=C(CNC(=O)c1ccc(Br)o1)OCc1ccc(Br)cc1,-4,nt,-6,-3,2,nt
O=C(CSc1nccc(=O)[nH]1)Nc1ccc(Oc2ccccc2)cc1,7,-2,-4,-7,2,10
COc1ccccc1-c1ccc(/C=C2/C=C(C)OC2=O)o1,-5,-5,-5,11,1,-21
CSc1ccc(CNc2ccccc2)cc1,nt,0,nt,90*,-2,-3
O=C(CCN1c2ccccc2Sc2ccccc21)OCC(=O)N1CCN(C(=O)c2ccco2)CC1,7,10,-6,91*,-7,-7
CCOc1cccc(/C=N/NC(=S)Nc2ccccc2[N+](=O)[O-])c1O,6,-1,-7,36,4,14
SMILES,IDE cell activ,PfM18AAP inh,CaV13 FRET inh,ALR H2O2 inh,IDE cell inh,PolyA inhibitor
COc1ccc(CC(=O)NNC(=O)CSc2ccc(C)cc2)cc1,5,12,0,-4,-1,-4
CCOc1ccccc1NC(=O)CSc1nc(=O)n(Cc2ccccn2)c2c1CCC2,0,nt,-6,nt,5,7
Brc1ccc(CN2CCN(c3ccccc3)CC2)o1,0,11,-1,97*,nt,13
COc1cc(C(=O)NC(=S)NCc2ccncc2)cc(OC)c1OC,nt,nt,-15,nt,nt,nt
CCn1c(Cc2ccccc2)nnc1SCC(=O)Nc1ccc(OC)cc1,4,2,-5,-1,0,-1
COC(=O)c1ccc(N2NC(=O)/C(=C/c3cc(OC)c(O)c(OC)c3)C2=O)cc1,-8,31*,-20,73,11,11
CCOC(=O)C(C)(C)C(=O)C(C)(C)C(O)c1ccccn1 (centres undefined),1,6,-8,-24,1,11
CC(C(=O)Nc1cccc([N+](=O)[O-])c1)n1nnc2ccccc21 (centres undefined),4,1,-4,-20,3,2
COc1ccc2nc(C(C)O)[nH]c2c1 (centres undefined),6,3,-5,-47,12,13
C[C@H](CO)N1C[C@H](C)[C@H](CN(C)C)Oc2ccc(NS(=O)(=O)c3ccc(F)cc3)cc2CC1=O,4,nt,-5,2,0,nt
CCOC(=O)Cc1csc(NC(=O)CSc2nnc(-c3ccc(F)cc3)o2)n1,2,9,-8,-6,-1,-15
COc1cc(O)c(C(CCN2CCCCC2)c2ccc(N(C)C)cc2)c(OC)c1 (centres undefined),0,nt,-5,98*,2,-13
O=C(NNc1ccccc1)C(=O)NNS(=O)(=O)c1ccc([N+](=O)[O-])cc1,2,5,22,98*,-3,-1
Cc1[nH]c2ccccc2c1CCCO,nt,3,-5,99*,nt,10
CCC(CO)NCc1ccc(-c2ccccc2)cc1 (centres undefined),3,-5,-2,-5,0,-10
CCOc1ccc(/C=N/NC(=O)c2ccccc2Cl)cc1CN1CC2CC(C1)c1cccc(=O)n1C2 (centres undefined),6,nt,nt,-3,2,nt
COc1cc(/C=C(\C#N)c2ccccn2)ccc1OCc1ccccc1Cl,-3,3,-4,1,-3,nt
COC(=O)c1ccc2c(c1)SC1=C(CCCC1=O)N2,1,14,nt,34,-1,-4
CCN(CC)c1ccc(/C=N/NC(=O)C(O)c2ccccc2)cc1 (centres undefined),-1,5,-2,100*,-1,2
O=C(Nc1ccnn1C1CCN(Cc2ccc(CO)o2)CC1)c1ccccc1,7,4,-5,2,-1,-7
COc1cccc(N2CCN(C(=S)NCc3ccco3)CC2)c1,6,14,-5,87*,-5,-13
